Some test systems named below: HCT-15 colon; HT29 colon; SNB-75 CNS; SNB-19 CNS; U251 CNS; PC-3 prostate; SK-MEL-5 melanoma; UACC-62 melanoma; LOX IMVI melanoma; SK-MEL-28 melanoma; SK-MEL-2 melanoma; EKVX NSCLC; SN12C renal; UO-31 renal; TK-10 renal; ACHN renal; CAKI-1 renal; A498 renal; CCRF-CEM leukemia; MOLT-4 leukemia.
What all share (experiment): NCI-60 one-dose screen, 48 h (100 = growth as untreated, 0 = no growth, -100 = all killed)
Common to all, as to conditions: 10 µM unless noted

Molecules are shown by their SMILES. About 83,000 compounds went through this panel and 20% of them were active in at least one assay; those are over-represented in the sample as a whole.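 96-well plates, one dose, 48 hours. Percent growth reported; active if below 10.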 A number with no mark means an inactive call. Activity calls are given as the source filed them.

As to `CCOC(=O)c1c(C)nc2c(c1N)C(=O)C(=O)N2Cc1ccc(OC)cc1`, the growth in the test with HCT-15 colon is 22.7%; in the test with HT29 colon, 26.5%; with SNB-75 CNS it was 30%; in the test with SNB-19 CNS, 80%; in the test with U251 CNS, 38.1%; in the test on PC-3 prostate, 47.9%. Further, the growth in the test on SK-MEL-5 melanoma was 81%; in the test with UACC-62 melanoma, 53.3%; in the test with LOX IMVI melanoma, 61.1%; in the test on SK-MEL-28 melanoma, 76.7%; in the test on SK-MEL-2 melanoma, 113%; in the test with EKVX NSCLC it was 90.9%. In addition, the growth was 82.6% with SN12C renal; 59.6% in the test on UO-31 renal; 96% in the test with TK-10 renal; 66.3% in the test on ACHN renal; 83.3% with CAKI-1 renal; 90.4% in the test with A498 renal. The growth in the test with CCRF-CEM leukemia is 59.1%; in the test with MOLT-4 leukemia, 101%.
Consider `Cc1ccc(C)c2c1sc1nc(N3CCOCC3)c(C#N)c(=O)n12`, for which the growth with HCT-15 colon is 102%; with HT29 colon it was 97.2%; in the test on SNB-75 CNS, 53.2%; in the test with SNB-19 CNS, 96.3%; in the test on U251 CNS, 58.9%; with PC-3 prostate, 18.5%. The growth was 88.5% in the test on SK-MEL-5 melanoma; 90.2% in the test with UACC-62 melanoma; 67% in the test with LOX IMVI melanoma; 103% with SK-MEL-28 melanoma; 110% in the test with SK-MEL-2 melanoma; 80.2% with EKVX NSCLC. Besides, the growth was 104% with SN12C renal; 74.9% in the test on UO-31 renal; 154% with TK-10 renal; 105% in the test on ACHN renal; 105% with CAKI-1 renal; 75.7% in the test on A498 renal. Also, the growth in the test with CCRF-CEM leukemia was 83.1%; with MOLT-4 leukemia it was 110%.
In the case of `COc1ccccc1S(=O)(=O)Nc1ccc2c3c(cc(CCC(=O)NCCCCNc4cccc5c4C(=O)N(C4CCC(=O)NC4=O)C5=O)cc13)C(=O)N2C` (stereo not given), the growth was 68.4% in the test with HCT-15 colon; 48.4% with HT29 colon; -26.1% (active) in the test on SNB-75 CNS; 7.56% (active) in the test on SNB-19 CNS; 61.4% in the test with U251 CNS; 3.96% (active) in the test on PC-3 prostate. The growth in the test on SK-MEL-5 melanoma is -33% (active); with UACC-62 melanoma, 43.9%; in the test on LOX IMVI melanoma, 21.4%; in the test with SK-MEL-28 melanoma it was 13.3%; with SK-MEL-2 melanoma, 11%; with EKVX NSCLC, 71%. For the same molecule, the growth in the test with SN12C renal is 7.95% (active); in the test with UO-31 renal it was 55.2%; with TK-10 renal, 58%; in the test with ACHN renal, 92.4%; in the test on CAKI-1 renal, 37.5%; with A498 renal it was 15.6%. For the same molecule, the growth in the test on CCRF-CEM leukemia was -0.604% (active); in the test on MOLT-4 leukemia, 0.837% (active).
Consider `Cc1[nH]n(-c2cccc(Cl)c2)c(=O)c1/C=C1\C=c2ccccc2=CC1=O`, for which the growth with HCT-15 colon is 49.9%; in the test with HT29 colon it was 13.5%; in the test with SNB-75 CNS, -5.52% (active); in the test with SNB-19 CNS, 31.4%; with U251 CNS, -10.7% (active); in the test on PC-3 prostate it was 33%. Also, the growth is -82.5% (active) in the test on SK-MEL-5 melanoma; 82.7% with UACC-62 melanoma; -79.4% (active) in the test on LOX IMVI melanoma; 51.1% with SK-MEL-28 melanoma; 38.1% in the test on SK-MEL-2 melanoma; 51.3% with EKVX NSCLC. Also, the growth with SN12C renal was 23.6%; in the test with UO-31 renal, 66.6%; with TK-10 renal, 17.2%; with ACHN renal, -36.1% (active); with CAKI-1 renal, 35%; in the test on A498 renal, 107%. Besides, the growth was 36.3% with CCRF-CEM leukemia and 44.2% in the test on MOLT-4 leukemia.
As to `Cc1nc(N/N=C/c2cn(-c3ccccc3)nc2-c2cc3ccccc3oc2=O)sc1N=Nc1ccccc1`, the growth with HCT-15 colon is 56.1%; in the test on HT29 colon, 85.2%; with SNB-75 CNS it was 50.4%; in the test on SNB-19 CNS, 91.9%; with U251 CNS, 93.1%; in the test on PC-3 prostate, 85.8%. Besides, the growth in the test on SK-MEL-5 melanoma was 93.3%; in the test on UACC-62 melanoma, 71%; in the test with LOX IMVI melanoma it was 89.5%; in the test with SK-MEL-28 melanoma it was 87.6%; in the test on SK-MEL-2 melanoma it was 93.7%; in the test with EKVX NSCLC, 102%. The growth in the test on SN12C renal was 97.6%; with UO-31 renal, 70.7%; with TK-10 renal it was 106%; with ACHN renal it was 98%; with CAKI-1 renal, 69.7%; in the test with A498 renal, 77%. The growth in the test on CCRF-CEM leukemia was 94.3%; in the test with MOLT-4 leukemia, 85.1%.
On to `Cc1nn(C)c2ncnc(N/N=C/c3cccc(O)c3O)c12`, for which the growth in the test with HCT-15 colon is 28.9%; with HT29 colon, 62.5%; with SNB-75 CNS it was 38.6%; in the test on SNB-19 CNS, 19.7%; in the test with U251 CNS, 15.7%; in the test with PC-3 prostate, 35.9%. Also, the growth in the test with SK-MEL-5 melanoma is -41.4% (active); in the test on UACC-62 melanoma, -8.29% (active); in the test on LOX IMVI melanoma, 4.98% (active); in the test with SK-MEL-28 melanoma it was 11.4%; with SK-MEL-2 melanoma, 31.5%; in the test with EKVX NSCLC, 6.94% (active). The growth was 7.54% (active) in the test on SN12C renal; -13.4% (active) in the test with UO-31 renal; 28.7% with TK-10 renal; 4.41% (active) in the test with ACHN renal; 6.5% (active) in the test on CAKI-1 renal; 26.6% in the test with A498 renal. Further, the growth with CCRF-CEM leukemia is -16.7% (active); in the test on MOLT-4 leukemia, 3.79% (active).
Take `OC1(c2ccccc2)c2ccccc2N(c2ccccc2)c2ccc(Cl)cc21` (stereo not given): the growth with HCT-15 colon is -44.2% (active); in the test with HT29 colon, -77.5% (active); with SNB-75 CNS, -57.6% (active); in the test with SNB-19 CNS it was -91.6% (active); in the test on U251 CNS, -87.9% (active); in the test on PC-3 prostate it was -75.1% (active). The growth was -97.6% (active) with SK-MEL-5 melanoma; -92% (active) with UACC-62 melanoma; -93.6% (active) in the test on LOX IMVI melanoma; -97.1% (active) in the test on SK-MEL-28 melanoma; -72.1% (active) in the test on SK-MEL-2 melanoma; -81.8% (active) in the test with EKVX NSCLC. Besides, the growth was -81.6% (active) in the test with SN12C renal; -95% (active) with UO-31 renal; -95.5% (active) in the test with TK-10 renal; -99.5% (active) with ACHN renal; -9.02% (active) in the test on CAKI-1 renal; -62.6% (active) in the test with A498 renal. Further, the results for the growth in the test with CCRF-CEM leukemia and with MOLT-4 leukemia were -13% (active) and 1.26% (active), respectively.
With `O=[N+]([O-])c1c(O)c(Cl)cc(Cl)c1Cl`, the growth is 99.8% in the test with HCT-15 colon; 101% in the test with HT29 colon; 98.8% with SNB-75 CNS; 101% in the test with SNB-19 CNS; 97.9% with U251 CNS; 88% in the test with PC-3 prostate. Besides, the growth with SK-MEL-5 melanoma is 98.3%; with UACC-62 melanoma, 100%; with LOX IMVI melanoma, 94.2%; with SK-MEL-28 melanoma, 109%; in the test on SK-MEL-2 melanoma, 113%; with EKVX NSCLC it was 107%. Besides, the growth with SN12C renal was 101%; with UO-31 renal, 93.6%; in the test on TK-10 renal, 96.8%; in the test on ACHN renal, 103%; in the test with CAKI-1 renal, 102%; in the test with A498 renal it was 110%. Besides, the growth is 106% in the test on CCRF-CEM leukemia and 100% in the test on MOLT-4 leukemia.

The values above are taken from PubChem BioAssay (NCI).
